Measurements published in PubChem BioAssay AID1159580 (chemical genetic matrix, 2015).
Out of some 5,500 compounds screened, about 2,000 (36%) were called active. Inconclusive results (about 18%) are left out. No stated cut-off is given here; in the data, active means normalized growth mostly below about 0.91 (no sharp cut-off); inconclusive means no clear call, values can overlap the other calls; inactive means mostly above about 0.92. This is one part of the list.

Test: chemical genetic growth profiling, strain panel (AID 1159580);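 further: tested at 20 µM; growth read once vehicle control cultures reached saturation at 30 °C; 1 = growth at the plate median or of vehicle wells; lower values mean less growth of the strain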
Conditions: S. cerevisiae deletion strains, growth OD

Measured: normalized growth

COc1cc(OC)c2c(=O)c(-c3ccccc3)c(C)oc2c1OC
inactive: locus YAL013W, strain DEP1, hits give low values 1.01 | locus YAL021C, strain ccr4, hits give low values 0.984 | locus YAL026C, strain drs2, hits give low values 0.986 | locus YAL030W, strain snc1, hits give low values 0.976 | locus YBL061C, strain skt5, hits give low values 0.975 | locus YBR009C, strain hhf1, hits give low values 0.953 | locus YBR021W, strain FUR4, hits give low values 1 | locus YBR023C, strain chs3, hits give low values 0.987 | locus YBR171W, strain sec66, hits give low values 0.984 | locus YBR229C, strain ROT2, hits give low values 1 | locus YBR231C, strain swc5, hits give low values 0.993 | locus YBR279W, strain paf1, hits give low values 0.986 | locus YCL011C, strain gbp2, hits give low values 0.973 | locus YCL016C, strain dcc1, hits give low values 0.987 | locus YCL029C, strain bik1, hits give low values 1 | locus YCL061C, strain MRC1, hits give low values 0.988 | locus YCL069W, strain vba3, hits give low values 0.974 | locus YCR088W, strain abp1, hits give low values 0.988 | locus YDL005C, strain med2, hits give low values 0.973 | locus YDL035C, strain GPR1, hits give low values 1.02 | locus YDL040C, strain nat1, hits give low values 0.985 | locus YDL074C, strain BRE1, hits give low values 1.02 | locus YDL101C, strain DUN1, hits give low values 1.01 | locus YDL134C, strain PPH21, hits give low values 1 | locus YDL185W, strain tfp1, hits give low values 1 | locus YDL192W, strain arf1, hits give low values 0.995 | locus YDR001C, strain nth1, hits give low values 0.987 | locus YDR069C, strain doa4, hits give low values 0.966 | locus YDR101C, strain arx1, hits give low values 0.984 | locus YDR137W, strain rgp1, hits give low values 0.955 | locus YDR150W, strain NUM1, hits give low values 1.02 | locus YDR159W, strain sac3, hits give low values 0.973 | locus YDR162C, strain NBP2, hits give low values 1.02 | locus YDR195W, strain ref2 0.921 | locus YDR297W, strain sur2, hits give low values 0.988 | locus YDR318W, strain mcm21, hits give low values 0.995 | locus YDR334W, strain swr1, hits give low values 0.981 | locus YDR335W, strain msn5, hits give low values 0.997 | locus YDR388W, hits give low values 0.988 | locus YDR392W, strain spt3, hits give low values 0.925 | locus YDR502C, strain sam2, hits give low values 0.997 | locus YEL003W, strain gim4, hits give low values 0.987 | locus YEL037C, strain rad23, hits give low values 0.981 | locus YEL061C, strain CIN8 (second series), hits give low values 0.967 | locus YEL061C, strain CIN8, hits give low values 1.01 | locus YER015W, strain faa2, hits give low values 0.981 | locus YER016W, strain bim1, hits give low values 0.986 | locus YER110C, hits give low values 0.994 | locus YER111C, strain swi4, hits give low values 0.971 | locus YER155C, strain BEM2 (second series), hits give low values 0.978 | locus YER155C, strain BEM2, hits give low values 1.01 | locus YER167W, strain BCK2, hits give low values 1 | locus YFR010W, strain ubp6, hits give low values 0.98 | locus YGL078C, strain dbp3, hits give low values 0.998 | locus YGL086W, strain mad1, hits give low values 1 | locus YGL167C, strain pmr1, hits give low values 0.97 | locus YGL173C, strain kem1, hits give low values 0.99 | locus YGL227W, strain vid30, hits give low values 0.961 | locus YGL240W, strain doc1, hits give low values 0.977 | locus YGL248W, strain PDE1, hits give low values 1 | locus YGL253W, strain hxk2, hits give low values 0.994 | locus YGR078C, strain PAC10, hits give low values 1.01 | locus YGR135W, strain pre9, hits give low values 0.993 | locus YGR229C, strain SMI1, hits give low values 1.03 | locus YGR252W, strain gcn5, hits give low values 0.943 | locus YHR013C, strain ard1, hits give low values 0.94 | locus YHR027C, strain rpn1, hits give low values 0.987 | locus YHR030C, strain SLT2, hits give low values 1.01 | locus YHR079C, strain IRE1 (second series), hits give low values 0.989 | locus YHR094C, strain hxt1, hits give low values 0.993 | locus YHR129C, strain ARP1, hits give low values 1 | locus YHR142W, strain chs7, hits give low values 1.01 | locus YHR200W, strain rpn10, hits give low values 0.997 | locus YIL066C, strain RNR3, hits give low values 1.01 | locus YIL073C, strain SPO22, hits give low values 0.999 | locus YIL125W, strain kgd1, hits give low values 0.997 | locus YIR030C, strain dcg1, hits give low values 1 | locus YJL092W, strain hpr5, hits give low values 0.987 | locus YJL095W, strain BCK1, hits give low values 1.01 | locus YJL115W, strain asf1, hits give low values 1 | locus YJL129C, strain trk1, hits give low values 0.946 | locus YJL134W, strain LCB3, hits give low values 1.01 | locus YJL154C, strain vps35, hits give low values 0.985 | locus YJL164C, strain tpk1, hits give low values 1 | locus YJL166W, strain qcr8, hits give low values 0.98 | locus YJL168C, strain set2, hits give low values 0.997 | locus YJL187C, strain SWE1 (second series), hits give low values 1.01 | locus YJL187C, strain SWE1, hits give low values 0.987
